Test results as given in PubChem BioAssay (NCATS).
Results filed as inconclusive are left out. A call without a number means that no potency is given here. Activity calls are given as the source filed them. Calls follow the shape of the dose curve; as a rule, active = well fitted inhibition curve with a large enough effect; inconclusive = small, poorly fitted or top-dose-only effect; inactive = flat fitted curve, though single readings scatter.

tested on: CRL-7250; test: qHTS assay to identify novel small-molecules to repurpose for Merkel cell carcinoma treatment (AID 1296009); conditions: MCC and control cell lines, CellTiter-Glo viability, 72 h; series mostly up to 92 µM; also: nearly all actives have a fitted effect of over 60% in size
Method in brief: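 Cells exposed to NPC (8-point) and MIPE (11-point) compound dilutions for 72 hr at 37 degree celsius; viability read by CellTiter-Glo luminescence, normalized to no-cell and DMSO in-plate controls.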

Row | Structure (SMILES) | Potency
1 | C=C1C(O)CC2C(C(=O)O)=COC(O[C@@H]3O[C@H](COC(=O)c4ccc(O)cc4)[C@@H](O)[C@H](O)[C@H]3O)C12 (stereo not given in full) | inactive
2 | C=CC/C=C\C/C=C\CCCCCCCc1cccc(O)c1C(=O)O | inactive
3 | O=C(O)/C=C/c1ccc(O)c(O[C@@H]2O[C@H](CO)[C@@H](O)[C@H](O)[C@H]2O)c1 | inactive
4 | O=C(O)C[C@H]1CCC(=O)[C@@H]1C/C=C\CCO | inactive
5 | C[C@@H]1O[C@@H](O[C@H]2[C@@H]3C=CO[C@@H](O[C@@H]4O[C@H](CO)[C@@H](O)[C@H](O)[C@H]4O)[C@@H]3[C@@]3(CO)O[C@@H]23)[C@H](OC(=O)/C=C/c2ccc(O)c(O)c2)[C@H](O)[C@H]1O | inactive
6 | COC(=O)C1=CO[C@@H](O[C@@H]2O[C@H](CO)[C@@H](O)[C@H](O)[C@H]2O)[C@H]2[C@@H]1[C@H](O)C[C@]2(C)O | inactive
7 | C=C1CC[C@@]2(OC1)O[C@H]1CC3[C@@H]4CC=C5C[C@@H](O)C[C@@H](O[C@@H]6OC[C@H](O)[C@H](O)[C@H]6O[C@@H]6O[C@@H](C)[C@H](O)[C@@H](O)[C@H]6O)[C@]5(C)C4CC[C@]3(C)[C@H]1[C@@H]2C (stereo not given in full) | inactive
8 | C=CC(=O)N1CC(N2CCN(C(=O)CNc3cc(C4CC4)c(Cl)cc3O)CC2)C1 | inactive
9 | CC(=O)OC/C(=C/C(=O)O)CC[C@@H]1C(C)=CC(=O)[C@@H]2C(C)(C)CCC[C@@]12C | inactive
10 | CC1=C(C)C(=O)OC(C(C)C2CCC3C4C5OC5C5(O)CC(OC6OC(CO)C(OC7OC(C)C(O)C(O)C7O)C(O)C6O)CC(O)C5(C)C4CCC23C)C1 (stereo not given) | inactive
